PubChem BioAssay (Tox21)
Results filed as inconclusive are left out. Activity calls are given as the source filed them. Unless noted, the call rests on the fitted dose curve; in most records, active means well fitted curve in the direction sought with a large enough effect in the repeat runs; inconclusive means weak or mixed curves; inactive means no such curve, though single readings can be large; an effect the other way counts as inactive or inconclusive.

Assays:
[1] = qHTS assay to identify small molecule antagonists of the thyroid receptor (TR) signaling pathway - cell viability counter screen (AID 743064); further: nearly all actives have a fitted effect of over 50% in size; further: potency means the concentration at half of the fitted maximal effect
How it was run: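 Viability of T3-stimulated (1 nM final) GH3.TRE-Luc cells is measured by CellTiter-Fluor fluorescence after 23.5 h compound exposure at 37 °C plus 30 min reagent incubation.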

[2] = qHTS assay to identify small molecule antagonists of the thyroid receptor (TR) signaling pathway (AID 743065); further: nearly all actives have a fitted effect of over 55% in size; further: potency means the concentration at half of the fitted maximal effect
How it was run: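 Antagonism measured as loss of luciferase signal in GH3 cells stably carrying a TRE-luciferase reporter, co-treated with compound and T3 (1 nM final) for 23.5 h at 37 C. Viability was read in the same well by CellTiter-Fluor.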

[3] = test system: thyroid hormone receptor (rat, GH3 cells); experiment: qHTS assay to identify small molecule agonists of the thyroid receptor (TR) signaling pathway (AID 743066; calls by dose curve; further: potency means the concentration at half of the fitted maximal effect)
[4] = target: Estrogen receptor (Homo sapiens) (UniProt P03372); experiment: qHTS assay to identify small molecule antagonists of the estrogen receptor alpha (ER-alpha) signaling pathway (AID 743069; active means well fitted curve in the direction sought with a large enough effect in the signal ratio in the repeat runs, not every such curve was filed as active; the % refers to the signal ratio)
Chain of Estrogen receptor (Homo sapiens) (P03372 whole entry, looked up): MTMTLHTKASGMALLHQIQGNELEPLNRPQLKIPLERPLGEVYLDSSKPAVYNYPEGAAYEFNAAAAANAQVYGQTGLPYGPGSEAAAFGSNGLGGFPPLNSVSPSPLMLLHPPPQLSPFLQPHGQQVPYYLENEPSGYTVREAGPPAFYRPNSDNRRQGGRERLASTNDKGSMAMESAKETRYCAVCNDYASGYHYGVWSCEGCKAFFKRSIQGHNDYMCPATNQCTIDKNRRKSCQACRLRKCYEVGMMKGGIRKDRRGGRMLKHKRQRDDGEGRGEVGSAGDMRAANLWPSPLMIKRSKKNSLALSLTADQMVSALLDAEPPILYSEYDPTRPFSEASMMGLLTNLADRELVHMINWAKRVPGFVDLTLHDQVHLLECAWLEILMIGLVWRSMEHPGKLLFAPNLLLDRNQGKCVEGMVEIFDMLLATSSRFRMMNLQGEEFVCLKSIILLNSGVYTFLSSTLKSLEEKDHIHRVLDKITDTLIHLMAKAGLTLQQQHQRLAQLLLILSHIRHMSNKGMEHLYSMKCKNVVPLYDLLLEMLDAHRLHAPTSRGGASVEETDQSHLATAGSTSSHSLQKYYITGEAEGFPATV
How it was run: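 Fluorescence intensity from a beta-lactamase FRET substrate served as the read-out. Cells: HEK293 with stably integrated ER-alpha-UAS-bla reporter. Agonist 17beta-estradiol was co-added with compounds; incubation 18 hr at 37C, substrate 2 hr at room temperature.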

[5] = qHTS assay to identify small molecule antagonists of the estrogen receptor alpha (ER-alpha) signaling pathway - cell viability counter screen (AID 743074; calls by dose curve; further: nearly all actives have a fitted effect of over 45% in size; further: potency means the concentration at half of the fitted maximal effect)
[6] = target: Estrogen receptor (Homo sapiens) (UniProt P03372); experiment: qHTS assay to identify small molecule agonists of the estrogen receptor alpha (ER-alpha) signaling pathway (AID 743075; calls by dose curve)
[7] = target: Estrogen receptor (Homo sapiens) (UniProt P03372); experiment: qHTS assay to identify small molecule agonists of the estrogen receptor alpha (ER-alpha) signaling pathway using the BG1 cell line (AID 743079); further: nearly all actives have a fitted effect of over 20% in size; further: potency means the concentration at half of the fitted maximal effect
[8] = qHTS assay to identify small molecule antagonists of the estrogen receptor alpha (ER-alpha) signaling pathway using the BG1 cell line (AID 743080; calls by dose curve;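 further: BG1 cells stimulated with 17beta-estradiol alongside compound; series mostly up to about 70 µM; nearly all actives have a fitted effect of over 25% in size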)
How it was run: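 Seeding, 24 h rest, compound transfer from DMSO, 17beta-estradiol addition, 21.5 h incubation, CellTiter-Fluor (30 min, 37 C), then ONE-Glo (30 min, room temperature): this sequence was run on BG1-Luc-4E2 reporter cells.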

[9] = qHTS assay to identify small molecule antagonists of the estrogen receptor alpha (ER-alpha) signaling pathway using the BG1 cell line - cell viability counter screen (AID 743081);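 further: compound given together with 17beta-estradiol as the ER stimulus; series mostly up to about 70 µM; nearly all actives have a fitted effect of over 45% in size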
Aromatase (Homo sapiens) = Aromatase (Homo sapiens) (UniProt P11511); experiment: qHTS assay to identify aromatase inhibitors (AID 743083); further: series mostly up to about 70 µM; nearly all actives have a fitted effect of over 55% in size
Chain of Aromatase (Homo sapiens) (P11511 whole entry, looked up): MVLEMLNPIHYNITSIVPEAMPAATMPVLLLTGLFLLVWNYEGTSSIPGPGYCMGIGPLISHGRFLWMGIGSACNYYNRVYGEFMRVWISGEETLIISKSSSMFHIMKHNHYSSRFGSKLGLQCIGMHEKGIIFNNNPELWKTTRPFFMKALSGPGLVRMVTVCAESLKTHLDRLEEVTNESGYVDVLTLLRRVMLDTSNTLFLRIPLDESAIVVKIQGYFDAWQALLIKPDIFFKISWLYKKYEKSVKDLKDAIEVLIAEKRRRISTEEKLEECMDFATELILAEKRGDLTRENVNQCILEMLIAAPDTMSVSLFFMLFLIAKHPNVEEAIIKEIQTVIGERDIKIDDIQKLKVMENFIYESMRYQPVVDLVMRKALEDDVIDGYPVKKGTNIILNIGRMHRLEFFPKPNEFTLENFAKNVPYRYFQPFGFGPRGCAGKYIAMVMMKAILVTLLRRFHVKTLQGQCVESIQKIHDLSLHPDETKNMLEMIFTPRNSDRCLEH

Measured: Potency

CCCCC(CC)COS(=O)(=O)O (stereo not given)
inactive: all assays above

O=C(O)c1cccc(C[C@@H]2COc3ccc(OCc4nc5cc(F)ccc5s4)cc3[C@@H]2O)c1
inactive: all assays above

Cc1ccc(Nc2c(F)cccc2Cl)c(CC(=O)O)c1
inactive: all assays above

O=[N+]([O-])c1ccc2ncccc2c1
inactive: all assays above

CCCCCCCCCCCCCCN(C)C
inactive: all assays above

Nc1ccc(NC(=O)c2ccc(N)cc2)cc1
not listed: Aromatase (Homo sapiens)
inactive: all other assays above

CCC(CO)(CO)[N+](=O)[O-]
inactive: all assays above

COc1ccc2nc(S(=O)Cc3ncc(C)c(OC)c3C)[nH]c2c1 (stereo not given)
inactive: all assays above

NC(=O)CCCCC(N)=O
inactive: all assays above

CC(C)(C)NCC(O)COc1cccc2c1C[C@H](O)[C@H](O)C2 (stereo not given in full)
inactive: all assays above

COc1ccc(-c2cc(C(F)F)nn2-c2ccc(S(N)(=O)=O)cc2)cc1F
inactive: all assays above

CCOCCC(=O)OCC
inactive: all assays above

O=C(c1ccccc1)C1CCC1
inactive: all assays above

CC(=O)C(=O)CC(C)C
active: [7] 34.2 µM
inactive: all other assays above

C=C(C)C(=O)OCCC(F)(F)C(F)(F)C(F)(F)C(F)(F)C(F)(F)C(F)(F)F
inactive: all assays above

CC(C)c1ccc(C#N)cc1
inactive: all assays above

O=C(O)CCS
inactive: all assays above

COc1ccc(CCN(C)CCCN2CCc3cc(OC)c(OC)cc3CC2=O)cc1OC
inactive: all assays above

c1ccc2sc(SSc3nc4ccccc4s3)nc2c1
inactive: all assays above

BrC(Br)C(Br)Br
inactive: all assays above

COC(=O)CC(C(C)=O)C(=O)OC (stereo not given)
inactive: all assays above

CCN(CC)C(=O)/C(C#N)=C/c1cc(O)c(O)c([N+](=O)[O-])c1
inactive: all assays above

O=c1[nH][nH]c(=O)c2cc([N+](=O)[O-])ccc12
inactive: all assays above

CCSC(=O)N(CC)CC
inactive: all assays above

CCN(CC)CCNC(=O)c1cc(Cl)c(N)cc1OC
inactive: all assays above

Nc1c(Cl)cc(Cl)cc1[N+](=O)[O-]
not listed: Aromatase (Homo sapiens)
inactive: all other assays above

O=NN(CCCl)C(=O)NCCCl
inactive: all assays above

COC(C)(C)OC
inactive: all assays above

COC(=O)c1sccc1S(N)(=O)=O
inactive: all assays above

O=C(C(=O)c1ccco1)c1ccco1
inactive: all assays above

[Cl][Nd]([Cl])[Cl]
inactive: all assays above

CC(=O)NNC(C)=O
inactive: all assays above

O=C(O)CO
inactive: all assays above

COc1cc(NCc2ccc3nc(N)nc(N)c3c2C)cc(OC)c1OC
active: [1] 8.41 µM | [2] 0.668 µM | [5] 0.213 µM
inactive: [3] | [4] | [6] | [7]

CC1CCc2nccnc21 (stereo not given)
inactive: all assays above

C=CCOC(=O)COCCC(C)C
inactive: all assays above

C=C(C)c1ccccc1
inactive: [1] | [2] | [3] | [5] | [9]

CCN(CC)c1cccc(O)c1
active: [7] 70 µM
not listed: [4] | [6]
inactive: all other assays above

Cc1cc([N+](=O)[O-])ccc1N
not listed: [5] | [7] | Aromatase (Homo sapiens)
inactive: all other assays above

Cc1ccc2c(c1)CCCN2
not listed: [8]
inactive: all other assays above

CCC(C)(C)C(=O)O
not listed: [7]
inactive: all other assays above

COc1cc(C(C)=O)ccc1OCCCN1CCC(c2noc3cc(F)ccc23)CC1
active: [1] 21.1 µM | [2] 23.7 µM
not listed: [9]
inactive: all other assays above

CC(=O)OCCC(C)CC(C)(C)C (stereo not given)
active: [3] 24.3 µM
inactive: all other assays above

COC1CCC=CO1 (stereo not given)
not listed: [6]
inactive: all other assays above

C[C@@H]1C[C@H]2[C@@H]3CCC4=CC(=O)C=C[C@]4(C)[C@@]3(F)[C@@H](O)C[C@]2(C)[C@@]1(O)C(=O)COP(=O)(O)O
not listed: [4] | [7] | [8]
inactive: all other assays above

CN(C)CC/C=C1\c2ccccc2Sc2ccc(Cl)cc21
active: [1] 11.9 µM | [2] 11.9 µM
not listed: [4] | Aromatase (Homo sapiens)
inactive: all other assays above

Cc1ccccc1S(N)(=O)=O
inactive: [1] | [2] | [3] | [5] | [9]

CC(C)c1ccc(C(=O)N=C(N)N)cc1S(C)(=O)=O
not listed: [7]
inactive: all other assays above
